{"source": "PubChem BioAssay AID624405", "about": "(Broad Institute, 2012)", "note": "Screen size: about 1,900 compounds; about 250 (13%) were called active. Roughly 4% stayed inconclusive and do not appear here. Not all results are given here. Potency and affinity values are given separately. Unmarked numbers belong to inactive results.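 How the source made its calls: active means fitted curve reaches 40% rescue activity at or below the top valid dose, in every test run; inconclusive means test runs disagree, some active and some inactive; inactive means every run misses the threshold or moves the wrong way.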", "data": [{"experiment": "rescue of simvastatin-induced ATP loss – cell-based, C2C12 myotubes, ATP luminescence, cherry pick, dose response (AID 624405);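 further: myotubes are challenged with simvastatin at 10 µM to lower ATP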", "details": "48 h, scaled: DMSO wells 0, geranylgeraniol wells 100; series mostly up to 19.5 µM; rescue activity (ATP increase): at the top concentration", "values": [{"molecule": "C[C@H]1CN([C@@H](C)CO)C(=O)Cc2cc(NC(=O)c3ccncc3)ccc2O[C@@H]1CN(C)C(=O)Nc1cccc2ccccc12", "rescue activity (ATP increase)": "2.64% [at 21 µM]"}, {"molecule": "C[C@H](CO)N1C[C@H](C)[C@@H](CN(C)S(=O)(=O)c2ccc(Cl)cc2)OCCCC[C@H](C)Oc2ccc(NS(C)(=O)=O)cc2C1=O", "rescue activity (ATP increase)": "-2.17%"}, {"molecule": "C[C@H](CO)N1C[C@H](C)[C@@H](CN(C)Cc2ccc(Cl)c(Cl)c2)Oc2ccc(NC(=O)Cc3ccccc3)cc2CC1=O", "rescue activity (ATP increase)": "31.3%"}, {"molecule": "C[C@H]1CN([C@@H](C)CO)C(=O)c2cc(C3=CCCCC3)cnc2O[C@H]1CN(C)C(=O)c1ccccn1", "rescue activity (ATP increase)": "-12.9%"}, {"molecule": "Cc1cc(NC(=O)c2ccc(N3C(=O)CCC3=O)cc2)no1", "rescue activity (ATP increase)": "20.2%"}, {"molecule": "COc1ccc(Cl)cc1C(=O)n1nc(C)cc1C", "rescue activity (ATP increase)": "0.34%"}, {"molecule": "COc1cc(C)ccc1OCCCOc1cc(C)ccc1Cl", "rescue activity (ATP increase)": "12.3%"}, {"molecule": "C[C@@H]1CN([C@@H](C)CO)C(=O)Cc2cc(NC(=O)CCC(F)(F)F)ccc2O[C@H]1CN(C)Cc1ccc(Oc2ccccc2)cc1", "rescue activity (ATP increase)": "34.1%"}, {"molecule": "CCc1c(C)sc(NC(=O)c2ccco2)c1C(=O)N1CCCCC1", "rescue activity (ATP increase)": "11.7%"}, {"molecule": "Cc1ccc(-c2nc3ccccc3[nH]2)cc1NC(=O)c1ccco1", "rescue activity (ATP increase)": "-123%"}, {"molecule": "C[C@H](CO)N1C[C@H](C)[C@@H](CN(C)Cc2ccc(-c3ccccc3)cc2)Oc2ccc(NC(=O)Cc3cn(C)c4ccccc34)cc2CC1=O", "rescue activity (ATP increase)": "16.5%"}, {"molecule": "C[C@@H]1CN([C@H](C)CO)C(=O)c2cccc(NS(=O)(=O)c3cccs3)c2O[C@@H]1CN(C)Cc1ccc(Oc2ccccc2)cc1", "rescue activity (ATP increase)": "37.4%"}, {"molecule": "CC1Cc2ccccc2N1C(=O)C1CCN(S(=O)(=O)Cc2ccccc2)CC1", "note": "(centres undefined)", "rescue activity (ATP increase)": "13.7%"}, {"molecule": "Cc1cc(C(=O)CSc2nnnn2-c2ccccc2)c(C)n1CCc1ccccc1", "rescue activity (ATP increase)": "-34.3%"}, {"molecule": "CCOC(=O)c1ccc(-c2c(C(=O)OCC)oc3cc(O)c(CC)cc3c2=O)o1", "rescue activity (ATP increase)": "25.6%"}, {"molecule": "Cc1cccc(C(=O)N2CCC(n3nnc4cc(F)ccc43)CC2)c1", "rescue activity (ATP increase)": "-54.9%"}, {"molecule": "CCC(NS(=O)(=O)c1ccc(C)cc1)C(=O)Nc1ccc(NC(C)=O)cc1", "note": "(centres undefined)", "rescue activity (ATP increase)": "-17.2%"}, {"molecule": "Cc1cccc(C)c1NC(=O)c1nc(S(=O)(=O)Cc2ccccc2)ncc1Cl", "rescue activity (ATP increase)": "-777%"}, {"molecule": "COc1ccccc1NC(=O)CN1C(=O)CCS(=O)(=O)c2ccccc21", "rescue activity (ATP increase)": "49.8%"}, {"molecule": "CS(=O)(=O)c1ncc(Cl)c(C(=O)Nc2ccc(OC(F)F)cc2)n1", "rescue activity (ATP increase)": "-436%"}, {"molecule": "Cc1noc(C)c1NC(=O)Nc1ccc2c(c1)C(=O)N([C@H](C)CO)C[C@@H](C)[C@H](CN(C)C(=O)Nc1ccccc1)OCCCC[C@@H](C)O2", "rescue activity (ATP increase)": "2.09%"}, {"molecule": "CN1C[C@@H]2[C@H](c3ccccc31)[C@H](CO)N2Cc1ccccc1", "rescue activity (ATP increase)": "-1.19%"}, {"molecule": "Nc1nc(CSc2nnnn2-c2ccccc2)nc(N2CCCc3ccccc32)n1", "rescue activity (ATP increase)": "-0.398%"}, {"molecule": "COC(=O)c1c(C)noc1-c1cc(C)on1", "rescue activity (ATP increase)": "21.9%"}, {"molecule": "C[C@@H]1CN([C@H](C)CO)C(=O)c2cc(NC(=O)Nc3ccc(F)cc3)ccc2O[C@@H](C)CCCCO[C@@H]1CN(C)S(=O)(=O)c1cccs1", "rescue activity (ATP increase)": "-1.09%"}, {"molecule": "COc1cccc(-c2cnc3c(c2)C(=O)N([C@H](C)CO)C[C@H](C)[C@H](CN(C)Cc2cccc(C)c2)O3)c1", "rescue activity (ATP increase)": "-22.6%"}, {"molecule": "C[C@@H]1CN([C@H](C)CO)C(=O)c2cc(NS(C)(=O)=O)ccc2O[C@@H](C)CCCCO[C@H]1CN(C)S(=O)(=O)c1ccc(Cl)cc1", "rescue activity (ATP increase)": "15.7%"}, {"molecule": "COc1ccc(NC(=O)Nc2ccc3c(c2)C(=O)N([C@@H](C)CO)C[C@@H](C)[C@@H](CN(C)CC2CCCCC2)OCCCC[C@H](C)O3)cc1", "rescue activity (ATP increase)": "-15.9%"}, {"molecule": "CCCCCn1c(N2CCC(C(N)=O)CC2)nc2c1c(=O)[nH]c(=O)n2C", "rescue activity (ATP increase)": "4.98%"}, {"molecule": "CCOCCn1c(N2CCN(c3ccc(OC)cc3)CC2)nc2c1c(=O)[nH]c(=O)n2C", "rescue activity (ATP increase)": "-0.858%"}, {"molecule": "CCCCn1c(SCc2ccccn2)nc2c1c(=O)n(C)c(=O)n2C", "rescue activity (ATP increase)": "30.4%"}, {"molecule": "Cc1cccc(Cn2c(N3CCCCC3C)nc3c2c(=O)[nH]c(=O)n3C)c1", "note": "(centres undefined)", "rescue activity (ATP increase)": "39.2%"}, {"molecule": "O=C(Nc1ccc2nn(-c3ccccc3)nc2c1)c1cccnc1", "rescue activity (ATP increase)": "-57.5%"}, {"molecule": "O=C(CSCc1ccc(Cl)cc1)N/N=C/c1ccccc1", "rescue activity (ATP increase)": "-13.5%"}, {"molecule": "C[C@@H]1CN([C@@H](C)CO)C(=O)Cc2cc(NC(=O)Nc3cccc4ccccc34)ccc2O[C@H]1CN(C)Cc1ccc(Oc2ccccc2)cc1", "rescue activity (ATP increase)": "9.69%"}, {"molecule": "O=C(Nc1ccccc1Cl)NC1(C(=O)N2CCCCC2)CCCCC1", "rescue activity (ATP increase)": "17%"}, {"molecule": "Cc1ccc(-c2cc(N)n(-c3ccc(C)cc3)n2)cc1", "rescue activity (ATP increase)": "-27%"}, {"molecule": "C=CCn1c(=O)/c(=C\\c2ccsc2)s/c1=C(/C#N)C(=O)NCCN1CCOCC1", "rescue activity (ATP increase)": "-5.47%"}, {"molecule": "Cc1ccc(S(=O)(=O)Nc2ccc3c(c2)C(=O)N([C@@H](C)CO)C[C@H](C)[C@H](CN(C)Cc2ccc(C(=O)Nc4ccccc4N)cc2)O3)cc1", "rescue activity (ATP increase)": "-0.826% [at 16 µM]"}, {"molecule": "C[C@H]1CN([C@@H](C)CO)C(=O)c2cc(NS(=O)(=O)c3ccc(Cl)cc3)ccc2O[C@H]1CN(C)Cc1ccc(Oc2ccccc2)cc1", "rescue activity (ATP increase)": "26.2%"}, {"molecule": "C[C@@H]1CCCCO[C@H](CN(C)C(=O)Nc2cccc3ccccc23)[C@H](C)CN([C@H](C)CO)C(=O)c2cc(NS(=O)(=O)c3ccc(Cl)cc3)ccc2O1", "rescue activity (ATP increase)": "35.3%"}, {"molecule": "C[C@H]1CN([C@@H](C)CO)C(=O)c2cc(NC(=O)Nc3ccc(C(F)(F)F)cc3)ccc2O[C@@H]1CN(C)Cc1ccc(C(=O)Nc2ccccc2N)cc1", "rescue activity (ATP increase)": "12.3% [at 18 µM]"}, {"molecule": "Cc1ccc(S(=O)(=O)Nc2ccc3c(c2)C(=O)N([C@@H](C)CO)C[C@H](C)[C@H](CN(C)Cc2ccc(C(F)(F)F)cc2)O3)cc1", "rescue activity (ATP increase)": "28.9%"}, {"molecule": "C[C@@H]1CN([C@H](C)CO)C(=O)c2cc(NS(=O)(=O)c3ccc(Cl)cc3)ccc2O[C@H]1CN(C)C(=O)Nc1cccc2ccccc12", "rescue activity (ATP increase)": "6.95% [at 21 µM]"}]}]}
